Assay outcomes as filed in PubChem BioAssay.
IL-1B inflam inh = inflammasome signaling inhibition, IL-1 beta readout. THP-1 LPS/ATP IL-1B secretion, AlphaLISA, 16 h; active compounds read low. activity change, % at 57.5 µM. 360,000 tested, 4.7% active; in the data active means activity change below about -50%; inconclusive means mostly about -30% to -49%
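Secreted IL-1B measured by AlphaLISA bead assay after 16 h compound exposure of THP-1 cells; compounds (final up to 57.5 uM) added 1 h before LPS (250 ng/mL) and ATP (1.25 mM) stimulation; lower signal means less secretion.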
HT1080 IDH1KD tx = HT-1080 IDH1 knockdown cell toxicity (counter line) | HT-1080 IDH1 knockdown viability, ATP luminescence, 48 h | Potency, µM (series often up to 46.1 µM), without a hit: top-dose activity, negative = toxicity, most hits filed as cytotoxic | 360,000 tested, 2% active;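 further: potency means the concentration at half of the fitted maximal effect; 0% = DMSO wells and -100% = cell-free medium wells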
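Knockdown cells (IDH1KD HT-1080) received compounds 2 h after plating at 750 cells/well and were kept 48 h at 37 °C in 5% FBS RPMI. A CellTiter-Glo luminescence read gave % activity for curve fitting.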
HT1080NT lethal = kills 2HG-producing HT-1080-NT fibrosarcoma cells. HT-1080-NT fibrosarcoma viability, CellTiter-Glo ATP luminescence, 48 h. Potency, µM (highest dose often 46.1 µM), for inactives: top-dose activity, negative = less viability, most hits filed as cytotoxic. 360,000 tested, 1.6% active. AID 686970;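 further: NT is the 2HG producing partner of a matched IDH1 knockdown line; potency means the concentration at half of the fitted maximal effect; 0% = DMSO-treated cells and -100% = media-only wells without cells; nearly all actives have a fitted effect of over 55% in size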
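Toxicity toward the 2HG-producing NT line was scored as %Activity, normalised to DMSO and no-cell wells, from CellTiter-Glo luminescence after 48 hours' treatment.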
DT40 TDP1 no CPT = qHTS for Inhibitors of human tyrosyl-DNA phosphodiesterase 1 (TDP1): qHTS in cells in absence of CPT. Potency, µM (series often up to 46.2 µM), for the others: at the top dose activity change, negative = growth inhibition, usual class: inhibitors. 420,000 tested, 15% active. DT40 Tdp1-/- hTDP1 cells, no CPT, ATP luminescence, 48 h; further: potency means the concentration at half of the fitted maximal effect; nearly all actives have a fitted effect of over 55% in size
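Luminescent ATP content (CellTiter-Glo) served as the growth readout. Knockout chicken DT40 cells expressing human TDP1 were exposed to compounds without camptothecin for a minimum 48 hr at 37 °C.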
DT40 TDP1 CPT = growth inhibition of DT40 Tdp1-/-;hTDP1 cells with camptothecin (screen for TDP1 inhibitors); chicken DT40 Tdp1-/-;hTDP1 cells + 20 nM CPT, ATP luminescence, 48 h; Potency, µM (top dose mostly 46.2 µM), for inactives: at the top dose activity change, negative = growth inhibition, hits mostly inhibitors; 420,000 tested, 12% active; further: potency means the concentration at half of the fitted maximal effect; nearly all actives have a fitted effect of over 55% in size
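Cell growth measured by CellTiter-Glo luminescence after a minimum 48 h, 37 C compound exposure with 20 nM CPT in Tdp1-knockout DT40 cells stably expressing hTDP1, seeded 400/well; qHTS titration format.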
Starred values were filed as active, the others as inactive; ? = inconclusive; nt = no result given; [ ] = another dose, or the depositor's remark. This is a sample that favours compounds with a hit; in the whole collection about 19% have one here. Unless noted, the call rests on the fitted dose curve; in most records, active means well fitted curve in the direction sought with a large enough effect; inconclusive means small, poorly fitted or top-dose-only effect, or another doubt; inactive means no such curve, though single readings can be large; an effect the other way counts as inactive or inconclusive. Unless noted, on the % scale 0 is the no-effect control and ±100 the full control effect.

SMILES	IL-1B inflam inh	HT1080 IDH1KD tx	HT1080NT lethal	DT40 TDP1 no CPT	DT40 TDP1 CPT
COc1ccccc1C(=O)Nc1cc(-c2cccc(Br)c2)nn1-c1ccccc1	nt	nt	nt	7.31µM*	14.6µM*
Cc1noc(C)c1CSc1nc2ccccc2s1	-1.2	-1.3%	1.2%	?	?
Cc1ccc(C(=O)OCC(=O)c2c[nH]c3ccccc23)cc1	39.9	-9.9%	-10.2%	0.3%	-2.1%
Cc1ccc(Nc2nc(N)c([N+](=O)[O-])c(N3CCOCC3)n2)cc1	-6.6	8.0%	8.6%	-25.1%	-25.4%
CCCC(=O)Nc1ccc(C2C(=O)c3ccccc3C2=O)cc1	-18.9	-1.3%	-9.4%	?	16.4µM*
CC(=O)N1CCN(c2ccnc3cc(Cl)ccc23)CC1	-18.9	-5.3%	5.7%	-27.5%	-13.2%
CCC1=C(OC(=O)N(CC)CC)N2C(=O)OC(=NCCc3c[nH]c4ccccc34)[C@]2(Cc2ccccc2)[C@H]2C1=CC[C@H]1C(=O)N(C)C(=O)[C@H]12	-52.5*	-7.0%	-27.5%	?	?
CC(C)(C)NC(=O)c1cccc(NC(=O)c2cccc(O)c2)c1	14.6	4.8%	3.6%	-5.7%	-14.4%
O=C(CCCn1c(=S)[nH]c2cc3c(cc2c1=O)OCO3)N1CCc2ccccc2C1	9.7	-10.7%	-16.4%	-18.8%	-11.5%
COc1ccccc1Cn1cc(C(=O)c2ccc(C)cc2)c(=O)c2cc(F)cc(F)c21	nt	nt	nt	3.6%	3.3%
CCCNC(=O)CSc1nc(COc2ccccc2)nc2ccccc12	-66.6*	11.8%	1.3%	?	-1.5%
COc1ccc(CNC(=O)C(NS(=O)(=O)c2ccc3c(c2)CCCN3C(C)=O)C(C)C)cc1 (stereo unspecified)	-3.3	-0.1%	-20.0%	?	-28.0%
COC(=O)C(Cc1c[nH]c2ccccc12)NC(=O)c1cccc(S(=O)(=O)N2CCCCC2)c1 (stereo unspecified)	?	2.2%	-3.1%	-14.5%	-6.8%
O=[N+]([O-])c1ccc2c(c1)/C(=N\O)c1ccccc1-2	-8.4	-8.6%	-8.8%	?	?
CCOC(=O)C1CCN(C(=O)c2cc3c(s2)-c2ccccc2OC3)CC1	22.3	-11.1%	-11.9%	?	14.6µM*
COc1ccc(CNC(=O)OCc2nccnc2C(=O)Nc2ccc(Br)cn2)cc1	-22.8	13.5%	15.7%	1.8%	?
O=S(=O)(c1ccccc1)c1nnn2c1nc(NC1CCN(Cc3ccccc3)CC1)c1ccccc12	?	-0.7%	-10.5%	8.2µM*	5.8µM*
O=C(CSc1nc2ccccc2[nH]1)Nc1nc(-c2ccc(Br)cc2)cs1	-14.1	?	-26.0%	16.4µM*	23.1µM*
O=C(CCNS(=O)(=O)c1ccc2c(c1)CCN2C(=O)C1CC1)N1CCN(c2cccc(Cl)c2)CC1	nt	nt	nt	9.2µM*	5.8µM*
CC1(C)CC(=O)C2=C(C1)NC(Nc1nc3ccccc3o1)=NC2c1ccccc1Cl (stereo unspecified)	nt	nt	nt	7.08µM*	5.62µM*
COc1ccc(S(=O)(=O)N2CCc3ccccc32)cc1NC(C)=O	20.4	?	9.2µM*	-29.5%	-3.0%
CCNC(=O)CC1C(=O)N(CC)C(=S)N1NC(=O)c1ccc(Cl)cc1 (stereo unspecified)	-8.0	-14.1%	0.3%	1.9%	2.7%
CCN1CCCC1CNC(=O)c1ccc2c(c1)NC(=O)/C(=C\c1ccc(OC)c(OC)c1)S2 (stereo unspecified)	26.4	?	-20.1%	16.4µM*	?
CCc1nnc(NS(=O)(=O)c2ccc(NC(=O)c3cc(Cl)ccc3OC)cc2)s1	33.4	0.7%	4.9%	11.3%	-7.6%
O=c1cc(C(F)(F)F)nc(SC/C=C/c2ccccc2)[nH]1	41.2	1.7%	?	-24.3%	-6.8%
SMILES	IL-1B inflam inh	HT1080 IDH1KD tx	HT1080NT lethal	DT40 TDP1 no CPT	DT40 TDP1 CPT
Cc1ccc(S(=O)(=O)N2c3cc(C)ccc3OCC2C(C)(C)C)cc1 (stereo unspecified)	6.3	?	?	?	?
O=c1cc(OCc2ccccc2)cc[nH]1	-65.7*	8.3%	13.1%	8.1%	2.1%
CCc1nc(CN2CCCC(C(=O)c3ccc4c5c(cccc35)CC4)C2)c(C)[nH]1 (stereo unspecified)	-99.9*	16.4µM*	14.6µM*	16.4µM*	?
Cc1cccnc1C1=NOC(Cc2ccccc2)C(=O)N1CCOc1ccc(F)cc1 (stereo unspecified)	35.6	2.6%	-10.8%	23.1µM*	16.4µM*
Cc1ccc(CN(C)C(=O)C2CCC(=O)N(CC3CCCCC3)C2)o1 (stereo unspecified)	10.4	10.9%	10.2%	3.6%	-35.5%
Cc1cn([C@H]2C[C@H](O)[C@@H](CNCc3ccccc3)O2)c(=O)[nH]c1=O	9.5	7.7%	15.6%	-10.5%	-24.7%
O=C(OCC1(COC(=O)c2cccnc2)CCCC(COC(=O)c2cccnc2)(COC(=O)c2cccnc2)C1O)c1cccnc1	nt	nt	nt	11.9%	1.6%
COc1ccc(N2CCN(CC(=O)Nc3cccc(S(=O)(=O)N4CCOCC4)c3)CC2)cc1	15.8	-1.2%	-4.6%	9.2µM*	?
CC(C)C(NC(=O)c1ccc(C(C)(C)C)cc1)C(=O)NCc1ccccn1 (stereo unspecified)	-20.3	3.2%	2.6%[9.24 µM]	?	9.2µM*
S=C(NCc1ccccc1)Nc1ccncc1	37.8	-15.2%	-9.3%	?	10.3µM*
Nc1ccc(C#Cc2ccccc2)cc1	-27.0	-5.9%	0.2%	1.5%	3.7%
COc1cccc(OC)c1C(=O)Nc1ccc(CN2CCCCC2)cc1	-6.8	3.7%	-2.2%	3.3%	-13.6%
CC(=O)Nc1ccc(S(=O)(=O)NCCCN2CCOCC2)cc1	5.8	17.4%	18.6%	-1.7%	14.8%
COc1ccc(NC(=O)CSc2nc3ccc(OC)cc3[nH]2)cc1	0.0	-0.5%	0.2%	-4.3%	-6.7%
COc1ccccc1N1CCN(C(=O)CCS(=O)(=O)c2cc(Br)cc3c2N(C(=O)C2CC2)CC3)CC1	nt	nt	nt	?	16.4µM*
COc1cccc(C(O)c2nc(-c3cccc4cccnc34)cs2)c1 (stereo unspecified)	-2.5	0.0%	-1.0%	-19.0%	?
COc1ccc(/C=C\c2onc(C)c2S(=O)(=O)N2CCC(C(=O)Nc3ccccc3OC)CC2)cc1	nt	nt	nt	23.1µM*	?
CCCc1cc(-c2nc(N)ncc2-c2ccc3c(c2)OCCCO3)c(O)cc1OC	?	?	-25.4%	25.9µM*	?
CC(Oc1cccc(Cl)c1)C(=O)NCc1ccc(S(N)(=O)=O)cc1 (stereo unspecified)	12.7	-1.0%	9.7%	25.9µM*	?
CCc1c(C)sc2nc(C(C)C)nc(SCC(=O)N3CCc4ccccc4C3)c12	-66.8*	9.1%	1.0%	20.6µM*	?
CCOC(=O)C1=CCN(S(=O)(=O)c2ccccc2C)C1c1ccc(F)cc1 (stereo unspecified)	11.5	0.4%	4.0%	?	?
CCC(=O)N1CCc2cc(S(=O)(=O)NCc3ccc(C)cc3)ccc21	nt	nt	nt	18.4µM*	23.1µM*
